# PHOSPHO1 block: PHOSPHO1 (human) inhibition | hit rate 1.1% among 290,000 | recombinant PHOSPHO1, absorbance phosphatase assay | AID 1565 | inhibition, % at 13.3 µM; in the data active means inhibition above about 60%
# eIF4H FP inh: inhibitors of RNA binding by human eIF4H; AID 2012; eIF4H fluorescence polarization binding assay; hit rate 0.94% among 290,000; Q15056; inhibition, % at 35 µM;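 further: calls also rest on retests at 20 µM and on dose response follow-up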
# MLLE-PAM2 inh: blocks PAM2 peptide binding to the PABP1 MLLE domain. inhibition, % at 20 µM. P11940. GST-MLLE / FITC-PAM2 fluorescence polarization. hit rate 0.36% among 360,000; in the data active means inhibition above about 35%, passing the limit was not always enough;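 further: plate controls were DMSO wells with GST-MLLE for no effect and wells lacking GST-MLLE protein for full effect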
# Target sequence (P11940 whole entry, looked up, the tested form may be a part): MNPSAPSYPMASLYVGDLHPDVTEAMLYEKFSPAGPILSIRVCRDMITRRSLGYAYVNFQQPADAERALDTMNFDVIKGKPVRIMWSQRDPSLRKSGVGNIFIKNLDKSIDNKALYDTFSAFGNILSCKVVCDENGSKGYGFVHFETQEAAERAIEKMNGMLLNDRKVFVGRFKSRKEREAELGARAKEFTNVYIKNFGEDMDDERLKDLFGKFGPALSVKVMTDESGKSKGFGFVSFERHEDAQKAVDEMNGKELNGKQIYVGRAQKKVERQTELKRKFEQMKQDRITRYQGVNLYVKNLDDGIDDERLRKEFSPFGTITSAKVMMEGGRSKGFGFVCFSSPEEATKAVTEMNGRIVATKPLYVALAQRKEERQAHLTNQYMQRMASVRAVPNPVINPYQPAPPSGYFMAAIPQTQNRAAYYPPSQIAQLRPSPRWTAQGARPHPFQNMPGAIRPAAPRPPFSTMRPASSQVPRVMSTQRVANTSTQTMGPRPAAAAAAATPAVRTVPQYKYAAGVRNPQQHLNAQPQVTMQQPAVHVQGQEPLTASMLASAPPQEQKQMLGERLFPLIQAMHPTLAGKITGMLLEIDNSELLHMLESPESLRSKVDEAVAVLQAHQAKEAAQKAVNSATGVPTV
# CRFR2-BP antag: antagonists of CRF-binding protein/CRF-R2 receptor complex; HEK293 CRF-R2/CRF-BP, CRF-induced calcium fluorescence; inhibition, % at 11.8 µM; hit rate 0.59% among 350,000; AID 588475;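 active means inhibition of the ligand-induced calcium signal above about 50% at the single tested concentration, limit read from the data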
# PABP FP inh: blocks human PABP binding to poly(A) RNA | fluorescence polarization | AID 2014 | hit rate 1% among 290,000 | inhibition, % at 35 µM | P11940;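 further: calls also rest on retests at 20 µM and on dose response follow-up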
# An asterisk follows results filed as active; u = inconclusive; x = no result given; + = active, no number. This is a sample that favours compounds with a hit; in the whole collection about 2.6% have one here. Unless noted, how the calls were made is not given here.
SMILES,PHOSPHO1 block,eIF4H FP inh,MLLE-PAM2 inh,CRFR2-BP antag,PABP FP inh
COc1ccc(NC(=O)N(C)C[C@@H]2OCc3cnnn3CCCC(=O)N([C@H](C)CO)C[C@@H]2C)cc1,x,x,-6,-14,x
COc1cccc2c(=O)c(SC(F)(F)C(F)C(F)(F)F)c(C)[nH]c12 (stereo not drawn),-2,-9,1,-1,-5
O=C(O)C(c1ccccc1)C1(O)CCCC1 (stereo not drawn),12,-1,1,97*,4
Cc1cc(C(=O)CSc2nc(N)cc(N)n2)c(C)n1CC1CCCO1 (stereo not drawn),x,x,3,21,x
COc1cc(C2CC(=O)Oc3c2c(=O)n(C)c2ccccc32)cc(OC)c1OC (stereo not drawn),15,-9,-9,8,-6
CCOC(=O)N1CCN(c2cc(NCCC(=O)O)c3c4c(onc24)-c2ccccc2C3=O)CC1,44,86*,141,15,73*
COc1cc(NS(=O)(=O)c2ccc(NC(=S)NC(=O)c3sc4cc(F)ccc4c3Cl)cc2)nc(OC)n1,-2,2,41*,-7,-8
N#CC1=C(N)SC(N)=C(C#N)C1c1ccnc2ccccc12,76*,u,-71,20,u
CC(=O)c1ccc2c(c1)Nc1ccccc1S2,-27,67*,7,-7,77*
O=C(Nc1cc2c(oc1=O)CCCC2=O)c1cccc(Cl)c1,65*,-4,6,-10,2
CCCc1c(O)nc(SC2CC(=O)N(c3cc(OC)ccc3OC)C2=O)[nH]c1=O (stereo not drawn),15,6,28,12,-3
CC(C)(C)C1CCC(=NNc2nc3ccccc3[nH]2)CC1 (stereo not drawn),15,13,-18,-31,51*
CC(C)COC(=O)N1CCCCC1c1cc(C(=O)NC(C)C)no1 (stereo not drawn),x,x,5,x,x
O=C(O)c1ccccc1NS(=O)(=O)c1cccc(-n2sc3ccccc3c2=O)c1,35,47*,11,11,59*
S=c1[nH]nc(C2COc3ccccc3O2)o1 (stereo not drawn),96*,-8,-84,30,22
Cc1cccc(-n2nnnc2SCC(=O)c2cc(C)n(Cc3ccco3)c2C)c1,76*,58*,-93,-11,29
C=CCn1c(O)c(N=NC(=S)Nc2ccccc2F)c2ccccc21,-19,5,39*,24,-4
CCCCCCCCCCCC(=O)NC(Cc1ccc(OC)c([N+](=O)[O-])c1)C(=O)O (stereo not drawn),32,-4,-3,55*,7
CCOC(=O)C1CCCN(C(=O)COC(=O)c2cccs2)C1 (stereo not drawn),x,x,-12,95*,x
O=C(Nc1cccc(-c2cscn2)c1)C1CCN(Cc2ccc(CO)o2)CC1,15,2,2,3,3
CCOC(=O)c1ccc(NC(=O)c2cccc3c2C(=O)N(CC2CCCO2)C3)cc1 (stereo not drawn),18,-4,-4,60*,-4
Cc1cc2ncn(C(=O)c3cc(-c4ccccc4)nc4ccccc34)c2cc1C,-10,+,11,-14,50*
Cc1ccc(C(=O)Nc2cc3ccccc3oc2=O)cc1,32,-6,-9,-1,13
CCOC(=O)c1sc(-c2cccc(C(F)(F)F)c2)nc1O,20,3,24,-1,6
C[C@@H]1CCCCO[C@H](CN(C)Cc2ccc(C(=O)O)cc2)[C@@H](C)CN([C@H](C)CO)C(=O)c2cc(NC(=O)CCC(F)(F)F)ccc2O1,x,x,-7,-4,x
SMILES,PHOSPHO1 block,eIF4H FP inh,MLLE-PAM2 inh,CRFR2-BP antag,PABP FP inh
CC1(C(=O)Nc2cnc3ccccc3c2)CCN1Cc1ccc(OC(F)(F)F)cc1 (stereo not drawn),x,x,2,x,x
CCOC(=O)[C@@H](NC(=O)CC[C@H]1O[C@@H](n2cc(C)c(=O)[nH]c2=O)C[C@@H]1O)C(C)C,x,x,-4,5,x
COc1ccc2c(c1OC)C(=O)OC2,7,2,-6,0,25
O=C1c2ccccc2-c2n[nH]c3cccc1c23,x,x,73*,-5,x
CSc1ccccc1NC(=O)C1(C)CCN1C(=O)Cc1ccccc1Cl (stereo not drawn),x,x,11,x,x
CC(NC(=O)c1cccc(S(=O)(=O)N2CCN(Cc3ccccc3)CC2)c1)c1ccc(Cl)cc1 (stereo not drawn),x,x,-9,-5,x
COc1ccc(CNC(=O)C2CCN(C(=O)[C@@H]3Cc4ccccc4CN3)CC2)cc1,34,-7,-7,-8,20
COC(=O)c1c(NS(=O)(=O)c2ccc3ccccc3c2)sc2c1CCCC2,71*,3,14,19,8
CCc1ccc(S(=O)(=O)/N=C2\C=C(Nc3ccc(O)cc3)C(=O)c3ccccc32)cc1,-4,-2,14,140*,7
O=c1oc(-c2ccco2)nc2sc3c(c12)CCCC3,-6,3,-1,52*,-14
O=C(NCCN1CCN(C(=O)c2ccc(F)cc2)CC1)c1ccc(F)cc1,-39,-2,-4,5,-3
COC(=O)C1=C(C)NC(=O)/C1=C\N(C)C,-12,79*,43*,-3,+
Nc1ccc(Br)c2cccnc12,37,40,2,2,26
CCN(CC)c1ccc2cc(C(=O)Nc3ccccn3)c(=O)oc2c1,-14,122*,16,-206,118*
COc1cc(C2CC(=O)N3CN(c4ccccc4C)CSC3=C2C#N)cc(OC)c1OC (stereo not drawn),88*,-4,x,x,32
O=C(c1ccco1)N1CCN(C2CN(Cc3ccc([N+](=O)[O-])cc3)S(=O)(=O)C2)CC1 (stereo not drawn),x,x,-3,-21,x
CCN1C(=O)CC(C(=O)NCCc2ccc(S(N)(=O)=O)cc2)SC1=Nc1ccc(OC)cc1 (stereo not drawn),-7,+,1,6,83*
CC(=O)NC1N=C(C)N(c2ccccc2)C1=O (stereo not drawn),100*,6,-1,4,9
O=C(OCC(=O)N1CCc2ccccc2C1)c1cccs1,65*,-9,-1,13,-2
N/C(=N\OS(=O)(=O)c1ccc(Cl)cc1)c1ccccn1,21,-3,-7,4,-5
COc1ccccc1CNC(=O)C1CCN(Cc2nc(-c3cccc(Cl)c3)oc2C)CC1,4,-6,-11,-6,-7
Cc1cc(/C=C2/C(=N)N3C(=NC2=O)SN=C3S(C)(=O)=O)c(C)n1-c1ccccc1F,6,17,12,27,4
CC(=O)Nc1cccc(-c2ccnc3c2CC(C)(C(=O)Nc2cccc(C(C)=O)c2)O3)c1 (stereo not drawn),x,x,2,x,x
O=C(C1CCN(C2CCN(C/C=C/c3ccccc3)CC2)CC1)N1CCOCC1,32,56*,-8,-5,3.0*
Cc1ccc(C(c2sc3ncnn3c2O)N2CCC(C)CC2)cc1 (stereo not drawn),-7,8,-5,-18,-4
Cn1cccc1/C=C1\Cc2ccccc2C1=O,21,-2,-4,-13,-14
CC1CC(C)CN(S(=O)(=O)N2CCC(C(=O)NCCC3=CCCCC3)CC2)C1 (stereo not drawn),6,-9,-7,-4,-1
COc1ccc(/C=C/c2nc(-c3ccccc3)cc(=O)[nH]2)cc1,8,-7,-3,66*,7
